The values below come from PubChem BioAssay AID493206 (National Center for Advancing Translational Sciences (NCATS), 2011).

The structures appear in SMILES notation. “And” between values parts separate entries of the source, which are not always exact repeats. Equal values may be shown once. Results filed as inconclusive are left out. The source made the active and inactive calls. The call rests on the fitted dose curve; in most records, active means well fitted inhibition curve with a large enough effect; inconclusive means small, poorly fitted or top-dose-only effect; inactive means flat fitted curve, though single readings scatter.

The assay has as its target Dual specificity tyrosine-phosphorylation-regulated kinase 1A (Homo sapiens) (UniProt Q13627). The experiment in a line: Assay for Inhibitors of Dual-Specificity Tyrosine-(Y)-Phosphorylation Regulated Kinase 1A (Kinase-Glo assay): round 2 SAR. The settings on record: recombinant DYRK1A, Kinase-Glo ATP depletion luminescence; series mostly up to 76.9 µM; activity, negative = inhibition: at the top concentration. The text has this: NIH Molecular Libraries Probe Production Centers Network [MLPCN] NIH Chemical Genomics Center [NCGC] MLPCN Grant: 1R03MH084827-01 PI Name: Tom Misteli NCGC Assay Overview: The CMGC group of protein kinases which includes CDK-like kinases (Clk) and Dyks are essential kinases found in all eukaryotes. Clks have been implicated to play a role in the regulation of alternative splicing; while Dyrks, in particular over expression of Dyrk1A, has been linked to diseases as Down syndrome (DS; OMIM 190685) and Alzheimer disease (AD; OMIM 104300). Among the members of the CMGC group, the Clks and the Dyrks are very closely related therefore to determine validity and selectivity of an active compound observed in the CLK4 qHTS screen (AID:1770), a bioluminescent counter-screen against Dyrk1A was developed. In addition, potent and selective compounds against Dyrk1A were identified to further assess the role of this enzyme in DS and AD. Dyrk1A (Invitrogen, cat # PV3785) was assayed using ATP and DYRKtide (AnaSpec, cat# 62698) as substrates. Promega Kinase-Glo (cat# V6712) technology was used to detect the residual ATP following kinetic reaction. The Kinase-Glo Plus contains Ultra-Glo [5] luciferase and D-luciferin which generates a bioluminescence signal from the remaining ATP. No enzyme and harmine (Sigma, cat # 286044-1G), a compound shown to inhibit Dyrks were used as a positive control; while DMSO treatment was used as a negative control.
NCGC Assay Protocol Summary: Two uL/well of substrate solution (8uM Dyrktide, 2uM ATP, 25mM Tris-HCl pH 7.5, 10mM MgCl2 , 0.5mM EGTA, 5mM cystein, 0.01% Triton X-100 final concentration) was dispensed into 1536-well assay plates (Greiner, solid white, medium-binding plates) with Aurora Discovery BioRAPTR Flying Reagent Dispenser (FRD, Beckton-Dickenson). Compound solution (23 nL) was transferred to the assay plate using Kalypsys pin tool equipped with a 1536-pin tool. One uL/well enzyme solution (5nM Dyrk1A, 25mM Tris-HCl pH7.5, 10mM MgCl2, 0.5mM EGTA, 5mM cystein, 0.01% Triton X-100 final concentration) was then added using FRD yielding a total kinase reaction volume of 3uL/well. After 2 hours of room temperature incubation, 3uL Kinase-Glo detection reagent was added for a final assay volume of 6uL/well. The plates were spun for 30 seconds (1000 rpm) and incubated at ambient temperature for 2 minutes followed by a luminescence read using Perkin Elmer ViewLux plate reader at 3 seconds exposure time and 2x binning.
On the technique in general: In Kinase-Glo more light means more ATP remaining.
As to `CN(Cc1ccco1)c1ncnc2ccc(-c3ccoc3)cc12`, the Potency is 0.207 µM (active). Same read-out and setting: the value for `Cc1cccc(CNc2ncnc3ccc(-c4cccnc4)cc23)c1` was 29.2 µM (active); that for `COc1cccc(-c2ccc3ncnc(NCc4cc(C)cs4)c3c2)c1` was 5.82 µM (active); that for `c1nc(NCC2CCCCC2)c2cc(-c3ccc4c(c3)OCO4)ccc2n1` was 0.26 µM (active). The same measure, in the same setting: the value for `c1cncc(CNc2ncnc3ccc(-c4ccco4)cc23)c1` was 26 µM (active). The same measure, in the same setting: then `O=C(O)c1ccc(-c2ccc3ncnc(NCc4nccs4)c3c2)o1`, with 18.4 µM (active); and `CC(=O)c1ccc(-c2ccc3ncnc(NCc4ccc(C)o4)c3c2)o1`, with 5.82 µM (active); and `c1nc(N2CCOCC2)c2cc(-c3ccc4c(c3)OCO4)ccc2n1`, with 1.46 µM (active). For `c1cncc(CNc2ncnc3ccc(-c4ccoc4)cc23)c1`, the Potency was 9.23 µM (active). Consider `c1nc(N2CCNCC2)c2cc(-c3ccc4c(c3)OCO4)ccc2n1`, for which the Potency was 5.19 µM (active).

Regarding `CCCNc1ncnc2ccc(-c3ccc4c(c3)OCO4)cc12`, the Potency is 0.184 µM (active). Take `Clc1cccc(-c2ccc3ncnc(NCc4ccc5c(c4)OCO5)c3c2)c1`: the “activity, negative = inhibition” value is -15.5% (inactive).

On to `O=C(O)c1ccc(-c2ccc3ncnc(N4CCOCC4)c3c2)o1`, for which the Potency was 26 µM (active). Still for that read-out and setting: the value for `CC(Nc1ncnc2ccc(-c3ccc4c(c3)OCO4)cc12)c1ccco1` (stereo not given) was 0.582 µM (active); that for `Cc1csc(CNc2ncnc3ccc(-c4ccc5c(c4)OCO5)cc23)c1` was 0.463 µM (active). Consider `CS(=O)(=O)CCNCc1ccc(-c2ccc3ncnc(Nc4ccc(OCc5cccc(F)c5)c(Cl)c4)c3c2)o1`, for which the “activity, negative = inhibition” value is -4.73% (inactive). Consider `Clc1ccccc1-c1ccc2ncnc(NCc3cccs3)c2c1`, for which the Potency is 6.54 µM (active). Same read-out and setting: then `c1cncc(CNc2ncnc3ccc(-c4ccc5c(c4)OCO5)cc23)c1`, with 0.412 µM (active); and `Cc1cccc(-c2ccc3ncnc(NCc4cccs4)c3c2)c1`, with 18.4 µM (active). The same measure, in the same setting: the value for `Cc1ccsc1CN(C)c1ncnc2ccc(-c3ccc([C@@H](C)O)o3)cc12` was 3.68 µM (active) and 1.46 µM (active) and 1.04 µM (active); that for `c1csc(CNc2ncnc3ccc(-c4ccc5c(c4)OCO5)cc23)n1` was 0.184 µM (active).

Consider `c1coc(CNc2ncnc3ccc(-c4ccc5c(c4)OCO5)cc23)c1`, for which the Potency is 0.207 µM (active). Same read-out and setting: then `Cc1csc(CNc2ncnc3ccc(-c4ccoc4)cc23)c1`, with 3.68 µM (active); and `Cc1ccsc1CN(C)c1ncnc2ccc(-c3ccc(COC(=O)N(C)C)o3)cc12`, with 9.23 µM (active). Same read-out and setting: the value for `CCNC(=O)c1ccc(-c2ccc3ncnc(NCCc4cnc[nH]4)c3c2)o1` was 11.6 µM (active); that for `Cc1csc(CNc2ncnc3ccc(-c4cccnc4)cc23)c1` was 23.2 µM (active). Still for that read-out and setting: the value for `CC(O)c1ccc(-c2ccc3ncnc(NCCc4cnc[nH]4)c3c2)o1` (stereo not given) was 23.2 µM (active). Take `Cc1ccc(CN(C)c2ncnc3ccc(-c4ccc(C(=O)O)o4)cc23)o1`: the Potency was 16.4 µM (active). The same measure, in the same setting: the value for `COc1cccc(-c2ccc3ncnc(NCc4cccc(F)c4)c3c2)c1` was 4.63 µM (active); that for `COc1cccc(-c2ccc3ncnc(NCc4ccc5c(c4)OCO5)c3c2)c1` was 9.23 µM (active); that for `Cc1cccc(CNc2ncnc3ccc(-c4ccc5c(c4)OCCO5)cc23)c1` was 3.68 µM (active). On the same count and under the same terms, then `c1cncc(-c2ccc3ncnc(NCc4cccs4)c3c2)c1`, with 23.2 µM (active); and `CN(CC1CCCO1)c1ncnc2ccc(-c3ccc4c(c3)OCO4)cc12` (stereo not given), with 0.26 µM (active).

Take `Cc1cccc(CNc2ncnc3ccc(-c4ccoc4)cc23)c1`: the Potency is 3.68 µM (active). On to `COc1cccc(Nc2ncc3ncc(=O)n(C)c3n2)c1`, for which the Potency is 11.6 µM (active). The same measure, in the same setting: then `Fc1cccc(CNc2ncnc3ccc(-c4ccoc4)cc23)c1`, with 0.823 µM (active); and `C[C@@H](O)c1ccc(-c2ccc3ncnc(NCc4cccs4)c3c2)o1`, with 23.2 µM (active). Still for that read-out and setting: the value for `c1nc(NCc2ccc3c(c2)OCO3)c2cc(-c3ccoc3)ccc2n1` was 18.4 µM (active); that for `CN(CC1CCCCO1)c1ncnc2ccc(-c3ccc4c(c3)OCO4)cc12` (stereo not given) was 0.292 µM (active); that for `Cc1nc(CCN(C)c2ncnc3ccc(-c4ccc5c(c4)OCO5)cc23)cs1` was 0.654 µM (active).
